Assay outcomes deposited in PubChem by National Center for Advancing Translational Sciences (NCATS).
The sample as a whole holds a higher share of hits than the screen did.
IL1B secr inh = qHTS for Inhibitors of Inflammasome Signaling: IL-1-beta AlphaLISA Primary Screen | activity change, % at 57.5 µM | THP-1 LPS/ATP IL-1B secretion, AlphaLISA, 16 h; hits give low values | 360,000 compounds, 4.7% hits; in the data active = activity change below about -50%; inconclusive = mostly about -30% to -49%
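Secreted IL-1B measured by AlphaLISA bead assay after 16 h compound exposure of THP-1 cells; compounds (final up to 57.5 uM) added 1 h before LPS (250 ng/mL) and ATP (1.25 mM) stimulation; lower signal means less secretion.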
HT1080 IDH1KD tx = qHTS for induction of synthetic lethality in tumor cells producing 2HG: qHTS for the HT-1080-IDH1KD cell line; 360,000 compounds, 2% hits; Potency, µM (doses to about 46.1 µM), for the others: at the highest dose activity, negative = toxicity, hits mostly cytotoxic; AID 686971, 2013; HT-1080 IDH1 knockdown viability, ATP luminescence, 48 h;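 note: potency is the fitted concentration of half-maximal effect; 0% = DMSO wells and -100% = cell-free medium wells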
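Luminescent ATP read-out (CellTiter-Glo, 10 min at room temperature) after 48 h compound exposure at 37 °C gave viability of IDH1-knockdown HT-1080 cells. Activity was normalised to DMSO and cell-free wells, then fitted as concentration-response curves.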
ALOX12 inh = Primary qHTS assay for inhibitors of human arachidonate 12S-lipoxygenase (ALOX12): Round 2. Polyunsaturated fatty acid lipoxygenase ALOX12 (Homo sapiens), P18054. purified 12hLO, xylenol orange hydroperoxide absorbance. Potency, µM (titrated, usually from 108 µM), for inactives: at the top dose activity change, negative = inhibition, most hits filed as inhibitors. 580,000 compounds, 1.1% hits; note: potency is the fitted concentration of half-maximal effect
Target sequence (P18054 whole entry, looked up): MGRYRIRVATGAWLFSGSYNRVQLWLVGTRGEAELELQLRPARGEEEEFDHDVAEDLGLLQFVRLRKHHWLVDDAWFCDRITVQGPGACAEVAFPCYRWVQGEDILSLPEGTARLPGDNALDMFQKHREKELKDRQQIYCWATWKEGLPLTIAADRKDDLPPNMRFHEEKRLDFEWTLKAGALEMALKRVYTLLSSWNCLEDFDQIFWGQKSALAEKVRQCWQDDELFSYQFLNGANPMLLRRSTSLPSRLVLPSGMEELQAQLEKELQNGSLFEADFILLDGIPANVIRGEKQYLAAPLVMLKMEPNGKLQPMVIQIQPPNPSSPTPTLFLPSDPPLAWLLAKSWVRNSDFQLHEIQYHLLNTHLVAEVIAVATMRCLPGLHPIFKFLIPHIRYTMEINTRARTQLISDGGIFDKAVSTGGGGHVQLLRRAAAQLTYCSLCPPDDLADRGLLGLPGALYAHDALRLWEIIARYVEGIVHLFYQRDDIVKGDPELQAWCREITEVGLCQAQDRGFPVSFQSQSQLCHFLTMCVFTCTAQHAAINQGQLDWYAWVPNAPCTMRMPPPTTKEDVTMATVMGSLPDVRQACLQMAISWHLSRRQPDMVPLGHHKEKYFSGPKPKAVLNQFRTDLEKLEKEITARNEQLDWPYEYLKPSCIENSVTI
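Hydroperoxide product was detected by ferrous iron/xylenol orange as the 573 to 405 nm absorbance ratio. Arachidonic acid at 40 uM (final) was turned over for 30 min at room temperature by 150 nM human 12hLO, pH 7.0 Hepes buffer, after 15 min compound preincubation.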
DT40 TDP1 no CPT = qHTS for Inhibitors of human tyrosyl-DNA phosphodiesterase 1 (TDP1): qHTS in cells in absence of CPT; DT40 Tdp1-/- hTDP1 cells, no CPT, ATP luminescence, 48 h; Potency, µM (highest dose often 46.2 µM), for inactives: top-dose activity change, negative = growth inhibition, hits mostly inhibitors; 420,000 compounds, 15% hits; AID 686978, 2013; note: potency is the fitted concentration of half-maximal effect; nearly all actives have a fitted effect of over 55% in size
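Readout: luminescence from CellTiter-Glo after 30 min in the dark at RT. Cells: DT40 Tdp1-/- with stable hTDP1, 400/well. Exposure: compounds alone, ≥48 hr, 37 °C.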
TDP1 cell CPT = qHTS for Inhibitors of human tyrosyl-DNA phosphodiesterase 1 (TDP1): qHTS in cells in presence of CPT; Potency, µM (doses to about 46.2 µM), inactives show at the top dose activity change, negative = growth inhibition, hits mostly inhibitors; 420,000 compounds, 12% hits; chicken DT40 Tdp1-/-;hTDP1 cells + 20 nM CPT, ATP luminescence, 48 h; note: potency is the fitted concentration of half-maximal effect; nearly all actives have a fitted effect of over 55% in size
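Cell growth measured by CellTiter-Glo luminescence after a minimum 48 h, 37 C compound exposure with 20 nM CPT in Tdp1-knockout DT40 cells stably expressing hTDP1, seeded 400/well; qHTS titration format.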
HT1080-NT tox = qHTS for induction of synthetic lethality in tumor cells producing 2HG: qHTS for the HT-1080-NT fibrosarcoma cell line. HT-1080-NT fibrosarcoma viability, CellTiter-Glo ATP luminescence, 48 h. Potency, µM (doses to about 46.1 µM), for inactives: at the top dose activity, negative = less viability, usual class: cytotoxic. 360,000 compounds, 1.6% hits. AID 686970, 2013;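 note: NT is the 2HG producing partner of a matched IDH1 knockdown line; potency is the fitted concentration of half-maximal effect; 0% = DMSO-treated cells and -100% = media-only wells without cells; nearly all actives have a fitted effect of over 55% in size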
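Luminescent CellTiter-Glo readout after 48 hours of compound exposure at 37 degrees C defined viability of HT-1080-NT cells. Activity was normalized to DMSO wells and cell-free media wells; concentration-response curves were fitted and assigned curve classes.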
Starred values were filed as active, the others as inactive; ? = inconclusive; · = no result shown; [ ] = dose if it differs, or a comment. Unless noted, calls come from the whole dose curve; as a rule, active = well fitted curve in the direction sought with a large enough effect; inconclusive = small, poorly fitted or top-dose-only effect, or another doubt; inactive = no such curve, though single readings can be large; an effect the other way counts as inactive or inconclusive. Unless noted, % is set by controls: 0 for no effect and ±100 for the full control effect.

SMILES	IL1B secr inh	HT1080 IDH1KD tx	ALOX12 inh	DT40 TDP1 no CPT	TDP1 cell CPT	HT1080-NT tox
CCOc1ncccc1C(=O)Nc1cc2c(cc1Br)OCCO2	19	?	?	12µM*	21µM*	-23%
Cc1nc(N2CCOCC2)c2c3c(sc2n1)CCC3	16	-13%	9%	?	-8%	0%
O=C(NCc1ccc(Cl)c(Cl)c1)c1ccc2c(c1)OCO2	-1	?	7%	1%	-17%	?
O=C(CN(c1ccc(Br)cc1)S(=O)(=O)c1ccc(Cl)c([N+](=O)[O-])c1)NCC1CCCO1 (centres undefined)	-98*	?	33%	?	16µM*	?
Cc1cc(-c2ccc(S(=O)(=O)Nc3ccc(Cl)cc3C)cc2)on1	·	·	?	3.3µM*	4.6µM*	·
Cc1cccc(Nc2nc(C)c(C(=O)Nc3ccccc3)s2)c1	·	·	13µM*	·	·	·
CCCCN(C)c1ccc(-c2n[nH]c(=O)c3ccccc23)cc1[N+](=O)[O-]	·	·	-1%	·	·	·
COc1ccc(O)c(/C=N/n2c(-c3ccco3)csc2=Nc2cccnc2)c1	0	-7%	-10%	?	-27%	-18%
O=C(NC(NC(=O)c1ccccc1)c1ccc(Cl)cc1)c1ccccc1	·	·	4%	·	·	·
O=C(NCCCc1nc2ccccc2n1Cc1c(F)cccc1Cl)C1CCCCC1	·	·	-24%	-12%	-15%	·
CCN1CCN(c2ccc(S(=O)(=O)N3CCOCC3)cc2NC(=O)/C=C/c2ccc([N+](=O)[O-])cc2)CC1	-106*	-6%	?	2.9µM*	?	-6%
O=S1(=O)c2cccc3cccc(c23)N1Cc1nnc(-c2ccccc2Br)o1	-21	?	0%	18µM*	15µM*	-1%
COc1ccc(NC(=O)Nc2ccc(C)n(CC(=O)NCC(C)C)c2=O)cc1	·	·	25%	·	·	·
CCCCN(CC)CCCNC(=O)c1cc2c(=O)n(C)c3ccccc3c2n1C	-73*	-21%	10%[57.4 µM]	?	?	-5%
CC(=O)Nc1cccc(Nc2nc(-c3ccccc3F)nc3ccccc23)c1	-52*	?	-1%	?	?	-18%
Cc1ccc(CNC(=O)c2cccc(NC(=O)N3CCSc4ncccc43)c2)cc1	·	·	0%	21µM*	?	·
Cc1c(C(=O)N2CCCC(CCc3ccc(F)cc3)C2)cnc2cc(=O)[nH]n12 (centres undefined)	·	·	15%	·	·	·
O=C(C[C@H]1C/C=C\C[C@H](NC(=O)OCC2c3ccccc3-c3ccccc32)C(=O)OC[C@@H]2CCCN2C1=O)N[C@H](CO)Cc1ccccc1	22	4%	·	9.2µM*	10µM*	8%
CC(=O)c1cccc(NC(=O)C23CC4CC(CC(C4)C2)C3)c1	·	·	14%	·	·	·
Cc1ccc(C)c(NC(=O)CSc2ncnc3ccccc23)c1	·	·	-56%	·	·	·
O=C(Nc1ccc(F)cc1)c1cc(-c2ccco2)on1	·	·	2%	·	·	·
Cc1cc(C)n(-c2cc(C(C)(C)C)nc3c(-c4ccc(Cl)cc4)cnn23)n1	-2	?	0%	?	11µM*	?
CCC(O)(CC)C(=O)NN(C(=O)CCl)c1ccccc1	-82*	?	-29%	15µM*	13µM*	0%
Cc1cc(C)c2nc(N(CCCN(C)C)C(=O)c3ccc4c(c3)CCCC4)sc2c1	-78*	?	?	10µM*	21µM*	-15%
